In PubChem BioAssay AID2018 (Sanford-Burnham Center for Chemical Genomics, 2009):
In all, about 1,200 compounds went through this assay and about 600 (50%) were called active. So high a share suggests a set chosen from earlier hits. Some of the results follow. Potency and affinity values are given separately. Values without a mark were called inactive. No stated cut-off is given here; in the data, active means inhibition above about 42%; inactive means the rest.

Biological target: SUMO-conjugating enzyme UBC9 (Homo sapiens) (UniProt P63279)
Assay: SUMOylation inhibitor hit validation, confirmation, SUMOylation inhibitor project, biochemical, AlphaScreen (AID 2018)
Details: AlphaScreen in vitro SUMOylation assay; at 35 µM; hits give high values

SUMO-conjugating enzyme UBC9 (Homo sapiens), sequence (P63279 whole entry, looked up): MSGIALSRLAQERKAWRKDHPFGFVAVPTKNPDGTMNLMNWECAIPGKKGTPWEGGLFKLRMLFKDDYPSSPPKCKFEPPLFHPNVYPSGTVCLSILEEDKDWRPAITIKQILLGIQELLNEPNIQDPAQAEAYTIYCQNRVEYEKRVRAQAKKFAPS

Question: Which inhibition does the source give for Cc1nn(-c2ccccc2)c2c1C(c1ccc(F)cc1)C(C#N)=C(N)O2 (stereo not drawn) here?
Answer: Its inhibition is 0%.

Question: O=C(CCCN1C(=O)/C(=C/c2ccco2)SC1=S)Nc1ccccc1C(=O)O was tested. Which inhibition did it give?
Answer: The inhibition was 76.9% (active).

Question: How did the inhibition turn out when CCOC(=O)C(CCCCOc1ccc([N+](=O)[O-])cc1)C(=O)OCC was run?
Answer: The inhibition was -21.9%.

Question: With COCCNC(=O)c1c(N)n(CCCn2ccnc2)c2nc3ccccc3nc12 as the molecule, how does the inhibition read?
Answer: The inhibition was 5.2%.

Question: For CSc1nnc(SCc2nc3sc(C(=O)O)c(C)c3c(=O)[nH]2)s1, which inhibition is on record?
Answer: Its inhibition is 89.8% (active).

Question: COc1ccc(-c2cc(=O)[nH][nH]2)cc1 was tested. Which inhibition did it give?
Answer: Its inhibition is 27.6%.

Question: With O=C(COC(=O)c1cc(-c2cccs2)nc2ccccc12)NCc1ccco1 as the molecule, how does the inhibition read?
Answer: Its inhibition is 7.3%.

Question: For Cc1n[nH]c(=S)n(NC(=O)/C=C/C(=O)Nn2c(=S)[nH]nc(C)c2=O)c1=O, which inhibition is on record?
Answer: The inhibition was 101% (active).

Question: With O=C(CC1CS(=O)(=O)CC1CC(=O)Oc1ccccc1F)Oc1ccccc1F (stereo not drawn) as the molecule, how does the inhibition read?
Answer: Its inhibition is 102% (active).

Question: With CCCCNC(=O)Oc1c(Br)cc2sc(=O)oc2c1Br as the molecule, how does the inhibition read?
Answer: Its inhibition is 88.3% (active).

Question: How did the inhibition turn out when Cc1nn2c3c(cnc2c1-c1ccc(Cl)cc1)C(=O)CC(c1ccco1)C3 (stereo not drawn) was run?
Answer: Its inhibition is 9.7%.

Question: Which inhibition does the source give for O=C(O)/C=C/C(=O)Nc1ccc(O)cc1 here?
Answer: The inhibition was 15.1%.

Question: How did the inhibition turn out when C=CCn1c(N)c(C(=O)Nc2cccc(C)c2)c2nc3ccccc3nc21 was run?
Answer: The inhibition was 8.9%.

Question: For Brc1ccc(OCCN2CCOCC2)cc1, which inhibition is on record?
Answer: The inhibition was 13.4%.

Question: With CCC(NC(=O)Cc1c(C)c2c(cc(C)c3c(C)c(C)oc32)oc1=O)C(=O)O (stereo not drawn) as the molecule, how does the inhibition read?
Answer: The inhibition was 26.9%.

Question: Which inhibition does the source give for CN(C(=S)Nc1cccnc1)c1ccc(O)cc1 here?
Answer: Its inhibition is 19.3%.

Question: Which inhibition does the source give for CC(=O)OCCNc1cc(SCc2ccco2)c2nonc2c1[N+](=O)[O-] here?
Answer: Its inhibition is 87.5% (active).

Question: With COc1ccccc1C(=O)Nc1sc2c(c1C(=O)NCc1ccco1)CCCC2 as the molecule, how does the inhibition read?
Answer: Its inhibition is 35.7%.

Question: For O=C1CC(c2ccco2)CC(O)=C1C=Nc1cc(Cl)ccc1O (stereo not drawn), which inhibition is on record?
Answer: The inhibition was 54.5% (active).

Question: For O=C1C2C3C=CC(C3)C2C(=O)N1CNc1ccc(O)cc1 (stereo not drawn), which inhibition is on record?
Answer: The inhibition was 92.9% (active).

Question: For O=C(N/N=C/c1ccc(O)cc1O)C(=O)N/N=C/c1ccc(O)cc1O, which inhibition is on record?
Answer: The inhibition was 101% (active).

Question: CCOC(=O)c1c(NC(=O)c2ccco2)n(C2CCCCC2)c2nc3ccccc3nc12 was tested. Which inhibition did it give?
Answer: The inhibition was 63.5% (active).

Question: COc1cc2c(C#N)c(N3CCCCC3)nc(N)c2c(N)n1 was tested. Which inhibition did it give?
Answer: The inhibition was 47.6% (active).

Question: Which inhibition does the source give for CCOc1ccc(/C=N/NC(=O)c2cc(-c3ccco3)nc3ccccc23)cc1 here?
Answer: Its inhibition is -1.6%.

Question: With CCN(CC)S(=O)(=O)c1cc(C)ccc1SC as the molecule, how does the inhibition read?
Answer: Its inhibition is -1%.

Question: For Cc1ccc(S(=O)(=O)c2cc3c(=O)n4ccccc4nc3n(Cc3ccco3)c2=N)cc1C, which inhibition is on record?
Answer: The inhibition was 45.2% (active).

Question: Which inhibition does the source give for O=C(CNc1cccc2ccccc12)N/N=C/c1ccc([N+](=O)[O-])cc1 here?
Answer: Its inhibition is -19.8%.

Question: Which inhibition does the source give for CC(C)NC(=S)Nc1cccc2cnccc12 here?
Answer: Its inhibition is -0.7%.

Question: Cc1cc[n+](-c2[nH]c(=O)sc2/C=N/N=C(\[O-])c2ccncc2)cc1 was tested. Which inhibition did it give?
Answer: Its inhibition is -9.7%.

Question: CCOC(=O)C1CC(=O)c2cc(OC)c(OC)cc2C1 (stereo not drawn) was tested. Which inhibition did it give?
Answer: Its inhibition is 12.9%.

Question: Which inhibition does the source give for COc1ccc2nc3cccc(OC)c3nc2c1 here?
Answer: Its inhibition is -22.2%.

Question: For CC(=O)C1=C(O)C=C(c2ccco2)CC1c1ccco1 (stereo not drawn), which inhibition is on record?
Answer: Its inhibition is 28.1%.

Question: Which inhibition does the source give for O=C(O)c1ccc(N2N=C(c3ccccc3)CC2c2ccccc2)cc1 (stereo not drawn) here?
Answer: Its inhibition is -14.9%.

Question: With CC1=NN(c2ccccc2)C(=O)C1 as the molecule, how does the inhibition read?
Answer: Its inhibition is 53.2% (active).

Question: For CC(=O)Nc1ccc(-c2nc3ccc(NC(C)=O)cc3o2)cc1, which inhibition is on record?
Answer: Its inhibition is 25.1%.

Question: For S=C(Nc1ccc2nsnc2c1)N1CCCCC1, which inhibition is on record?
Answer: Its inhibition is 18.3%.

Question: O=C(O)COc1ccccc1C(Nc1cccnc1)c1cc(Cl)c2cccnc2c1O (stereo not drawn) was tested. Which inhibition did it give?
Answer: The inhibition was 102% (active).

Question: How did the inhibition turn out when O=C(O)/C=C/C(=O)Nc1ccc2c(c1)NC(=O)CO2 was run?
Answer: Its inhibition is 13.1%.

Question: COc1cc2c(C#N)c(N3CCN(c4ccccc4OC)CC3)nc(N)c2c(N)n1 was tested. Which inhibition did it give?
Answer: The inhibition was 19.7%.

Question: Which inhibition does the source give for CN1C(=O)c2cccc3c(S(=O)(=O)NCc4ccco4)ccc1c23 here?
Answer: The inhibition was 5%.

Question: For Cc1cc(C)c(S(=O)(=O)NCC23C=CC(O2)C2C(=O)N(c4ccccc4)C(=O)C23)c(C)c1 (stereo not drawn), which inhibition is on record?
Answer: The inhibition was -6.4%.

Question: With O=C1C=C(O)CC(c2ccco2)C1 (stereo not drawn) as the molecule, how does the inhibition read?
Answer: The inhibition was 47.7% (active).

Question: Which inhibition does the source give for Cc1occc1C(=O)N1CCN(c2ccccc2)CC1 here?
Answer: The inhibition was 19.6%.

Question: With c1cc(Nc2ncnc3sc4c(c23)CCC4)ccn1 as the molecule, how does the inhibition read?
Answer: Its inhibition is 12.9%.

Question: How did the inhibition turn out when S=c1[nH]nc(-c2cc(-c3ccccc3)n[nH]2)n1/N=C/c1ccc(Cl)c(Cl)c1 was run?
Answer: Its inhibition is 12.5%.

Question: With CC(=O)Nc1ccc(S(=O)(=O)Nc2cccn(Cc3ccc(C)cc3)c2=O)cc1 as the molecule, how does the inhibition read?
Answer: Its inhibition is 1.7%.

Question: COc1ccc(N(C)C(=O)Nc2ccc3nsnc3c2)cc1 was tested. Which inhibition did it give?
Answer: Its inhibition is 7.7%.

Question: How did the inhibition turn out when CN1CCCc2cc3c(C(F)(F)F)cc(=O)oc3nc21 was run?
Answer: The inhibition was -9%.

Question: With Nc1c(C(=O)Nc2ccc(F)cc2)sc2nc(-c3ccco3)ccc12 as the molecule, how does the inhibition read?
Answer: The inhibition was 35.1%.

Question: How did the inhibition turn out when COc1ccc(CNC(=O)c2c(C)oc3c2C(=O)c2ccccc2C3=O)cc1 was run?
Answer: The inhibition was 49.7% (active).

Question: With NC(=O)c1ccc(N=C2C(=O)Nc3ccc([N+](=O)[O-])cc32)cc1 as the molecule, how does the inhibition read?
Answer: Its inhibition is 102% (active).

Question: CC(C)NC(=O)N1CCC(n2nccc2NC(=O)CCOc2ccccc2)CC1 was tested. Which inhibition did it give?
Answer: The inhibition was 9%.

Question: How did the inhibition turn out when Cc1oc2c(c(C)cc3oc(=O)c(CC(=O)N[C@H](C(=O)O)C(C)C)c(C)c32)c1C was run?
Answer: Its inhibition is 10.7%.

Question: With Cc1[nH][nH]c(=O)c1C(c1ccc(-c2ccc(Cl)c(Cl)c2)o1)c1c(C)[nH][nH]c1=O as the molecule, how does the inhibition read?
Answer: The inhibition was 45.9% (active).

Question: For Cc1cc(N2C(=O)c3ccc(C(=O)Nc4ccc(O)cc4C(=O)O)cc3C2=O)no1, which inhibition is on record?
Answer: The inhibition was 39.8%.

Question: For Cc1ccc(S(=O)(=O)C(C#N)c2nc3ccccc3nc2N2CCCC2)cc1C (stereo not drawn), which inhibition is on record?
Answer: The inhibition was 45.8% (active).

Question: With Cc1ccc(N2CCN(Cc3ccccc3)CC2=O)c(C)c1 as the molecule, how does the inhibition read?
Answer: Its inhibition is 18.7%.

Question: With COc1ccc(-c2ccc(C(c3c(C)[nH][nH]c3=O)c3c(C)[nH][nH]c3=O)o2)c([N+](=O)[O-])c1 as the molecule, how does the inhibition read?
Answer: The inhibition was 73.1% (active).

Question: Which inhibition does the source give for CC(C)C(=O)Nc1cccc(C(=O)NCc2ccc3c(c2)OCO3)c1 here?
Answer: Its inhibition is 13.6%.

Question: How did the inhibition turn out when CC(C)CC(=O)Nc1ccc(C(=O)Cn2nc(C(=O)O)c3ccccc3c2=O)cc1 was run?
Answer: Its inhibition is 36%.

Question: For O=C(NCc1ccccc1)Nc1cccn(Cc2ccccc2)c1=O, which inhibition is on record?
Answer: Its inhibition is 3.6%.

Question: With CC(=O)Nc1cccc(NC(=S)Nc2cccc3ccccc23)c1 as the molecule, how does the inhibition read?
Answer: Its inhibition is 28.9%.

Question: With Cc1cccc(N(C)C(=O)c2cc3c(=O)[nH]c4ccc(C)cc4c3s2)c1 as the molecule, how does the inhibition read?
Answer: The inhibition was 37.8%.
